For this assay, the target named is TMLHE_Q9NVH6_51_SLTCAWQQHEDHFELK (UniProt Q9NVH6). In words: probe-labelled cysteine peptide fold change vs DMSO (competition) (log2 fold change); higher = less target engagement (more negative = stronger competition). The following applies: THP-1, incubation time: 4 h.

Targets with the largest changes are over-represented here; the source holds about 21,000 in all.
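Further: competitive profiling in live THP-1 cells: cysteine peptides tagged with an iodoacetamide desthiobiotin (IA-DTB) probe, intensity after compound treatment relative to DMSO-treated cells.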

UniProt Q9NVH6, sequence (Q9NVH6 whole entry, looked up): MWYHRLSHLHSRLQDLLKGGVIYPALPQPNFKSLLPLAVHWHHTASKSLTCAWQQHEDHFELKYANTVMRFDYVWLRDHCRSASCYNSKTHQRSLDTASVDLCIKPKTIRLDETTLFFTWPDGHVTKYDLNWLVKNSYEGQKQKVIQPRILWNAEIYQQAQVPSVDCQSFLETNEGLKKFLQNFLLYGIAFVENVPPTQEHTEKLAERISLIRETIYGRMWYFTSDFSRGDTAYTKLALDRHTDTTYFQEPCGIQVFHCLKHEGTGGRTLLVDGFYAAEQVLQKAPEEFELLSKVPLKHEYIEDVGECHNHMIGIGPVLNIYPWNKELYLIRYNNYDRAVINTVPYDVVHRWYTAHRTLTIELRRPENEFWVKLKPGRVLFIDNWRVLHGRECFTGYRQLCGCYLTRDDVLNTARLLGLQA

As to `Cc1cc(C(=O)N2CCCN(C(=O)CCl)CC2)ccc1-c1ccccc1` [compound 10], the “probe-labelled cysteine peptide fold change” value (10 µM) is -0.0542 and the “probe-labelled cysteine peptide fold change” value (50 µM) is -0.13.

The values above are taken from the supplement of paper PMC12067093, “Discovery and optimisation of a covalent ligand for TRIM25 and its application to targeted protein ubiquitination” (Chemical Science, 2025).
